# High-throughput results (PubChem BioAssay)
# VP16 counter: VP16 counterscreen qHTS for inhibitors of ROR gamma transcriptional activity; AID 2546, 2010; Potency, µM (top dose mostly 53.6 µM), inactives show at the highest dose activity, negative = inhibition, actives largely listed as inhibitors; Drosophila S2 Gal4-VP16 UAS-luciferase, luminescence, 20 h; 3.5% of 310,000 active;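 also: Gal4-VP16 expression switched on by copper sulfate through the metallothionein promoter; nearly all actives have a fitted effect of over 50% in size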
# Luc counter: Counterscreen for Luciferase (Kinase-Glo TM) Inhibition. Kinase-Glo luciferase, ATP luminescence, 8 min. Potency, µM (highest dose often 38.3 µM), for inactives: at the top dose activity change, negative = inhibition, hits mostly inhibitors. 0.28% of 200,000 active; also: nearly all actives have a fitted effect of over 60% in size
#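 Substrate mix (final 50 mM imidazole pH 7.2, 50 mM KCl, 7 mM MgCl2, 10 uM ATP, 0.01% Tween 20, 0.05% BSA) plus pin-tool compound, then Kinase-Glo detection mix; 8 min ambient, luminescence read.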
# RORg inh: qHTS for inhibitors of ROR gamma transcriptional activity. Nuclear receptor ROR-gamma (Mus musculus), P51450. Drosophila S2 Gal4-RORgamma UAS-luciferase reporter, 20 h. Potency, µM (titrated, usually from 53.6 µM), without a hit: at the top dose activity change, negative = inhibition, usual class: inhibitors. 5.4% of 310,000 active. AID 2551, 2010; also: nearly all actives have a fitted effect of over 60% in size
# Target sequence (P51450 whole entry, looked up, the tested form may be a part): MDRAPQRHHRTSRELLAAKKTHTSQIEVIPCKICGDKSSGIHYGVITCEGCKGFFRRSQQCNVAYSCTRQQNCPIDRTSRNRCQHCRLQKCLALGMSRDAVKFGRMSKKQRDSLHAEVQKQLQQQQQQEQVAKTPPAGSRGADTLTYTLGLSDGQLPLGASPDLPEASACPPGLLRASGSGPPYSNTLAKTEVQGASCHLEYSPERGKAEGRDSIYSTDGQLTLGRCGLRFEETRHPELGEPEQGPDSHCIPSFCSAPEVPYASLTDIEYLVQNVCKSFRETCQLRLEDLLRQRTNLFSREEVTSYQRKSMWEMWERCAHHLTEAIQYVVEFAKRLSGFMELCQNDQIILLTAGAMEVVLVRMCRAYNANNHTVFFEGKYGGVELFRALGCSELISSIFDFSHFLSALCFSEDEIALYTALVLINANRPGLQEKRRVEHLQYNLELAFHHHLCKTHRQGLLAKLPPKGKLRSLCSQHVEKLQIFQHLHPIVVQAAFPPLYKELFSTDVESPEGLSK
#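 Read-out: Photinus luciferase luminescence; inhibitors lower reporter signal. Insect Schneider cells with Gal4-ROR gamma fusion under metallothionein promoter, UAS reporter; 700 uM final copper sulfate induction, 20 hr, ambient temperature.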
# Active calls of the source: *; ? = inconclusive; . = not tested or not shown; [ ] = another dose, or the depositor's remark. The list is not random: actives were taken first. Their share in the collection is about 6.2%. Calls follow the shape of the dose curve; as a rule, active = well fitted curve in the direction sought with a large enough effect; inconclusive = small, poorly fitted or top-dose-only effect, or another doubt; inactive = no such curve, though single readings can be large; an effect the other way counts as inactive or inconclusive. % is scaled to controls: 0 for no effect and ±100 for the full control effect; potency is read from the fitted curve at half-maximal effect.
SMILES,VP16 counter,Luc counter,RORg inh
C=CC(=O)OCC(CC)CCCC (configuration not stated),-7.5%,.,-0.2%
CO[C@@H](COC(N)=O)C1=C(N2CC2)C(=O)C(C)=C(N2CC2)C1=O,11.2µM*,.,?
O=C(Nc1nccs1)C(Cl)(Cl)Cl,?,-1.6%,?
NC(=O)c1cc([N+](=O)[O-])cc([N+](=O)[O-])c1,-10.4%,-5.8%,-40.2%
CCCCCCCC(=O)Cl,-3.5%,.,-15.5%
c1ccc(CCNCc2ccccc2)cc1,-4.7%,5.6%,1.6%
Cc1ccccc1C1=NCC(=O)N(CC(=O)NCc2ccco2)c2sc3c(c21)CCCC3,12.6µM*,-2.4%,?
c1ccc(NNc2ccccc2)cc1,-1.2%,.,-5.9%
O=Cc1cn(Cc2c(F)cccc2Cl)c2ccccc12,?,2.9%,-40.6%
CCCCCn1c(=O)c(C(=O)Nc2nc3ccccc3[nH]2)c(O)c2ccccc21,5.2%,.,-4.2%
CC1=NN(c2ccccc2)C(=O)[C@@H]1N=Nc1ccc([As](=O)(O)O)c(O)c1,.,-2.8%[7.66 µM],.
OC(c1ccc(Cl)cc1)(c1cncnc1)c1ccccc1Cl (configuration not stated),-1.3%,.,24.3%
CCN(CC)c1ccccc1,8.5%,.,14.7%
O=C1CN=C(c2ccccc2)c2cc(Cl)ccc2N1CC1CC1,1.8%,.,25.6%
CC(=O)c1cn(Cc2ccccc2F)c2ccccc12,7.08µM*,.,27.9%
CCN(CC)CCCC(C)N=C(c1ccccc1)c1c(O)n(C)c(=O)n(C)c1=O (configuration not stated),-0.8%,.,0.631µM*
c1cc[n+]2c(c1)-c1cccc[n+]1CC2,-6.2%,.,-26.7%
CSc1cccc(CNC(=O)C2CCC(=O)N(Cc3cccc(C(F)(F)F)c3)C2)c1 (configuration not stated),?,.,9.8%
O=C(COc1ccccc1)Nc1ccc(Cl)cc1C(=O)c1ccccc1,-2.2%,-0.7%,-6.4%
O=c1c(O)c(-c2ccc(O)c(O)c2)oc2c(O)c(O)cc(O)c12,-16.1%,-11.3%,-14.0%
COc1ccc(N2C(=O)CC(N3CCC(n4c(=O)[nH]c5ccccc54)CC3)C2=O)cc1 (configuration not stated),-0.1%,13.9%,9.2%
NCCc1c[nH]c2ccc(OC(=O)C(=O)O)cc12,.,-9.2%[7.66 µM],.
O=C(O)CSCC(=O)O,.,3.2%[7.66 µM],.
N#CC(C#N)=NNc1ccc(-n2ccc(C(F)(F)F)n2)cc1,3.55µM*,.,5.01µM*
O=Cc1cn(CCCOc2ccccc2)c2ccccc12,?,1.1%,-1.1%
SMILES,VP16 counter,Luc counter,RORg inh
COc1cc(C2c3cc4c(cc3C(O)C3COC(=O)C23)OCO4)cc(OC)c1O (configuration not stated),-12.2%,-1.1%,-12.7%
CN(C)C(=O)Oc1ccc(-c2cn3cc(Cl)ccc3n2)cc1,?,14.1µM*,?
Cc1cccc(CN2CCCC(C(=O)c3cccc(OC(C)C)c3)C2)n1 (configuration not stated),15.8µM*,1.2%,2.24µM*
C=C(C)Cn1c(-c2cccs2)n[nH]c1=S,14.1µM*,-1.5%,12.6µM*
O=C1N[C@@]2(CN3CCC2CC3)C(=O)N1CN(Cc1ccccc1)c1ccccc1,.,-2.7%[7.66 µM],.
Cc1ccccc1C(=O)NNC(=S)NC(=O)COc1ccccc1,?,-2.4%,12.6µM*
CCN1CC2(OC(=O)c3ccccc3NC(C)=O)CCC(OC)[C@]34C1[C@H](CC23)[C@@]1(O)C[C@H](OC)[C@H]2CC4C1(O)[C@H]2OC (some centres not stated),-0.4%,.,10.8%
C[C@@H]1CO1,-13.5%,.,2.1%
COc1ccc(C(=O)C2CCCN(Cc3cnc(C)s3)C2)c(OC)c1 (configuration not stated),-20.7%,-3.6%,27.0%
C=CCc1c(C)nc(C)nc1N/N=C/c1ccc(N(C)C)cc1,?,-1.3%,4.47µM*
O=C(N/N=C/c1ccccc1OC(=O)N1CCOCC1)c1cccs1,12.6µM*,-1.2%,2.51µM*
C[C@H]1CC[C@]2(OC1)O[C@@H]1C[C@@H]3[C@@H]4CC[C@H]5C[C@@H](O)CC[C@]5(C)[C@@H]4CC(=O)[C@@]3(C)[C@H]1[C@@H]2C,?,-2.2%[17.1 µM],0.5%[16.9 µM]
COc1ccc(OCC(=O)Nc2ccc(Cl)cc2C(=O)c2ccccc2)cc1,-12.9%,6.2%,-5.0%
CCn1c(NN=O)nc2ccccc21,?,-0.5%,0.501µM*
CC(=O)c1cn(Cc2ccccc2C#N)c2ccccc12,3.16µM*,-1.7%,?
COc1ccc(NC(=O)N2CCC3(CC2)CCN(C(=O)Oc2ccccc2)CC3)cc1,?,-3.6%,?
CCCN1CCO[C@@H]2c3cc(O)ccc3OC[C@@H]21,7.7%,-1.2%,8.3%
CCSc1cc(C2C(C#N)=C(N)Oc3n[nH]c(C)c32)c(C)o1 (configuration not stated),?,-2.5%,11.2µM*
c1ccc(P(c2ccccc2)c2ccccc2)cc1,-10.9%,.,-21.7%
O=C(O)CN1CCN(CC(=O)O)CC(=O)[O][Hg][O]C(=O)C1,.,-20.3%[7.66 µM],.
COc1ccccc1OCCCn1cc(C=O)c2ccccc21,0.002µM*,-1.7%,?
CN1CCC2(CC1)N=C(c1ccc(F)cc1)C(=S)N2,0.6%,-0.8%,12.6µM*
CC(=NCCc1ccccc1)c1c(O)n(C)c(=O)n(C)c1=O,4.0%,.,28.7%
CC/C(=N\NC(=O)c1ccccc1Cl)c1c(O)n(C2CCCCC2)c(=O)[nH]c1=O,12.6µM*,.,7.94µM*
CN(C)CS/C(N)=N/[C@H](O)C(Cl)(Cl)Cl,.,-0.9%[7.66 µM],.
SMILES,VP16 counter,Luc counter,RORg inh
O=[N+]([O-])c1cccc(O)c1,-15.0%,.,30.0%
CCN1CCN(c2nc3ccccc3s2)CC1,-20.4%,0.0%,-33.9%
CC[n+]1c(-c2ccccc2)c2cc(N)ccc2c2ccc(N)cc21,11.2µM*,?,?
CN(C)C(=O)Oc1cccc(-c2cn3cc(Cl)ccc3n2)c1,-20.0%,-6.6%,-19.2%
O=C(Cl)c1ccccc1F,4.2%,.,-11.2%
CC(C)(OOC(C)(C)c1ccccc1)c1ccccc1,3.8%,.,42.8%
S=C(S)N1CCNCC1,-3.4%,.,5.8%
